These results are taken from PubChem BioAssay AID588391 (Broad Institute, 2011).

What is called inhibition is the relative decrease from the control value, in per cent.

Screen size: about 350,000 compounds; about 180 (0.051%) were called active. The list comes from a sample in which actives are over-represented; it also holds similar structures and randomly drawn compounds. Unmarked numbers belong to inactive results.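 How the source made its calls: active means mean inhibition across replicates of 30% or more, whatever share of single replicates reach that level; inconclusive means mean inhibition below 30% while every single replicate reaches 30%; inactive means the rest.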

Sequence of Protein disulfide-isomerase (Homo sapiens) (P07237 whole entry, looked up): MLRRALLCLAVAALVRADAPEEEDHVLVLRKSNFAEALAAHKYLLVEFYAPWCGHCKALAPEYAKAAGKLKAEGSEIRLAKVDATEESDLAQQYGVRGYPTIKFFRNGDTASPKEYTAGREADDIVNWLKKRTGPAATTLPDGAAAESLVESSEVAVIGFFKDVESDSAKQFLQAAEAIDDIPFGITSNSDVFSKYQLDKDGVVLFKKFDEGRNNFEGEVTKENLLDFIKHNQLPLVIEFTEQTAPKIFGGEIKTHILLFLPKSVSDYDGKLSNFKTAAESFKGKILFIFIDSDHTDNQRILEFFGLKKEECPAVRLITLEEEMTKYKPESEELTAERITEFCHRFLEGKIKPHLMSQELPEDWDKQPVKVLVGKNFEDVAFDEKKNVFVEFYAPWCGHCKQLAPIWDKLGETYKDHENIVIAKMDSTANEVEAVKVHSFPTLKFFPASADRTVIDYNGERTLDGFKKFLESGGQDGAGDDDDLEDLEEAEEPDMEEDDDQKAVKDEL

This experiment addresses Protein disulfide-isomerase (Homo sapiens) (UniProt P07237). The experiment is described as follows: blockers of PDI-driven insulin aggregation – biochemical, turbidity, single point, plate reader, primary screen (AID 588391).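 Further: absorbance from insulin aggregation driven by PDI reduction with DTT.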 The settings on record: A650, 90 min, at 10 µM, stronger effect = higher value.
As for `CC(C)NC(=O)C1(C)CCCCCN1C(=O)c1ccc(-c2ccccc2)cc1` (stereo not drawn), the inhibition is 0.373%. Regarding `CC(=O)Nc1ccc(CNc2nc(NCCN(C)C)nc3cc(-c4ccccc4)sc23)cc1`, the inhibition was -1.45%.

Take `O=CNc1cc(-c2ccc(C(=O)N3CCOCC3)cc2)cn2c(-c3ccc(F)cc3)cnc12`: the inhibition is -18.3%. The result for `OC(c1ccccc1)c1nc(/C=C/c2ccc(C(F)(F)F)cc2)cs1` (stereo not drawn) reads -51.4%; that for `COc1ccc(Br)c(Cn2c(C)c(C(=O)NCc3cccs3)sc2=O)c1`, 6.08%. For the molecule `OC(c1ccc(Cl)cc1)c1ncc(-c2ccc(Cl)cc2)[nH]1` (stereo not drawn), the inhibition was -6.36%.

Turning to `CCOC(=O)C1CCN(Cc2c(C(=O)N3CCOCC3)nc3c(C)cccn23)CC1`, the inhibition was -7.14%.

Take `COc1ccc(Cl)cc1-c1cc(C(=O)Nc2cc(OC)c(OC)c(OC)c2)[nH]n1`: the inhibition is -0.731%. The same measure for `CCOC(=O)C1CCCN(C(=O)c2ccc(N(C)C)cc2)CC1` (stereo not drawn): -4.95%; for `O=C(NCc1ccc(F)cc1)c1cc(C2CCCCN2C(=O)c2cccs2)on1` (stereo not drawn): -0.163%; for `CCOc1ccc(Cl)cc1-c1cc(C(=O)NCc2cccs2)[nH]n1`: 5.86%. `CC1(Oc2ccc(Cl)cc2)CCN(Cc2csc3ccccc23)C1` (stereo not drawn): the inhibition is -0.538%. The result for `CC(=O)Nc1cc(-c2ccc(N3CCN(C)CC3)cc2)cn2c(-c3ccc(F)cc3)cnc12` reads 0.066%. The same measure for `COc1ccc(C(C)(NC(C)=O)c2nc(-c3ccc(S(C)(=O)=O)cc3)cs2)cc1` (stereo not drawn): 4.43%; for `CCCNC(=O)c1cc(C2CCCCN2S(=O)(=O)c2cn(C)cn2)on1` (stereo not drawn): -5.28%. The same measure for `CC(=O)Nc1cc(-c2ccccc2F)cn2c(-c3cccc(C(F)(F)F)c3)cnc12`: 0.488%; for `O=C(NCc1ccco1)c1cccc(-c2ccc3nncn3c2)c1`: 3.75%.

Consider `CCCC(=O)N1CCC1(C)C(=O)Nc1ccc(-n2cncn2)cc1` (stereo not drawn), for which the inhibition was 4.25%.

Turning to `CCc1nc2ccc(C(=O)Nc3ccc(OC)c(OC)c3)cn2c1N(C)C(=O)c1cccc(OC)c1`, the inhibition was 10.6%. Turning to `CCOC(=O)c1[nH]c2ccc(OC)cc2c1NC(=O)N1CCOCC1`, the inhibition was -4.02%. On to `CCc1nc2ccc(C(=O)NCc3ccc(OC)cc3)cn2c1N(CC)Cc1cccc(Br)c1`, for which the inhibition was 19.2%. As for `COc1cc(F)ccc1-c1cc(C(=O)NCC2CCCCC2)[nH]n1`, the inhibition was 25%.

As for `Nc1nc(CSc2nnnn2-c2ccccc2)nc(Nc2ccccc2)n1`, the inhibition was -5.2%. As to `CCc1nc2ccc(C(=O)NC3CCN(Cc4ccccc4)CC3)cn2c1N(CC)CCOC`, the inhibition is -3.56%. The same measure for `CCOC(=O)c1c(-c2ccccc2)oc2cc(Br)c(O)c(C=O)c12`: 6.15%; for `CN(C)CCNC(=O)c1cccc(-c2cnc3c(NC=O)cc(-c4cccc(C(F)(F)F)c4)cn23)c1`: 4.96%. As to `CCOC(=O)c1c(NC(C)=O)sc2c(O)c(Br)ccc12`, the inhibition is 3.13%.

Regarding `COc1ccc(NC(=O)C2(C)Cc3c(-c4cccc(NC(C)=O)c4)ccnc3O2)cc1` (stereo not drawn), the inhibition is -2.98%. `COc1cccc(-c2ccc3c(c2)N(Cc2ccccc2OC)C(=O)C(C)S3)c1` (stereo not drawn): the inhibition is 0.226%. Regarding `CCCC(=O)N1CCC1(C)C(=O)NS(=O)(=O)c1ccc(Cl)cc1` (stereo not drawn), the inhibition is 9.48%. The result for `COc1ccc(NC(=O)C2(C)Cc3c(-c4cccc(NC(C)=O)c4)ccnc3O2)cc1OC` (stereo not drawn) reads -9.6%; that for `CCNC(=O)C1(C)CCN(C(=O)c2ccccc2)C1` (stereo not drawn), -56.1%; that for `CC1(C(=O)NS(=O)(=O)c2ccc3ccccc3c2)CCN1C(=O)C1(c2ccc(Cl)cc2)CCC1` (stereo not drawn), 8.48%. With `CCOC(=O)c1c(-c2ccccc2)oc2ccc(OCC(=O)NN)cc12`, the inhibition was -2.38%. On to `CCCCC(=O)N(C)c1c(CC)nc2c(OCc3ccc(Cl)cc3Cl)cccn12`, for which the inhibition was -3.52%.

Turning to `Cc1cccnc1C(NC(=O)C1CCN(Cc2ccc(Cl)c(Cl)c2)CC1)c1ccc(Cl)cc1` (stereo not drawn), the inhibition is -20.8%. Consider `CCCNC(=O)C1(C)CCCN(Cc2c(C)nn(-c3ccccc3)c2C)C1` (stereo not drawn), for which the inhibition was 1.08%. The result for `CC1(Oc2ccccc2-c2ccno2)CCN(Cc2ccc(-c3ccccc3)o2)C1` (stereo not drawn) reads 15.2%. As for `COc1cccc(CNc2nc3cc(-c4csc5ccccc45)sc3c(=O)n2C)c1`, the inhibition was -2.68%. `O=C(CCC(=O)N/N=C/c1ccc(Br)o1)N/N=C/c1ccc(Br)o1`: the inhibition is -7.35%. The result for `Cc1cc(O)ccc1-c1cc(C(=O)NCc2cc(C(F)(F)F)cc(C(F)(F)F)c2)[nH]n1` reads -11.3%. As for `CCCCN(C=O)c1c(CC)nc2c(OCCC3CCCCC3)cccn12`, the inhibition was -6.94%. The same measure for `CC1(Cc2cccc(C#N)c2)C(=O)Nc2ccc(-c3cccc(C(F)(F)F)c3)cc21` (stereo not drawn): 10.6%; for `CCCS(=O)(=O)NC(=O)C1(C)CCCN(C(=O)c2cccs2)C1` (stereo not drawn): 5.08%.

On to `CCOC(=O)c1c(-c2ccccc2)oc2cc(Br)c(O)cc12`, for which the inhibition is 36.3% (active). Consider `CC1(C(=O)NS(=O)(=O)c2cccc(F)c2)CCN1C(=O)Cc1cc(F)ccc1F` (stereo not drawn), for which the inhibition is 9.62%. On to `O=C(c1cc(C2CCCCN2S(=O)(=O)c2ccccc2)on1)N1CCOCC1` (stereo not drawn), for which the inhibition is -7.54%. `Cc1nc2c(OCc3ccc(Cl)cc3)cccn2c1N(C)Cc1cccs1`: the inhibition was -1.78%. `CCCNC(=O)c1cc(C2CCCCN2C(=O)OC)on1` (stereo not drawn): the inhibition was 5.56%. As to `CC1(C(=O)NCc2cccc3ccccc23)CCN1Cc1ccc(-c2ccccc2)o1` (stereo not drawn), the inhibition is -7.12%. The result for `COc1cccc(C(O)c2ncc(-c3ccc4ccccc4c3)[nH]2)c1` (stereo not drawn) reads 7.38%.

For the molecule `NC1=NC(=O)S/C1=C\c1ccc(O)cc1`, the inhibition is 43.5% (active). The result for `O=C(/C=C/c1ccc(Cl)cc1)N1CCN(c2ccccc2[N+](=O)[O-])CC1` reads -3.05%; that for `CC=CCn1c(SCCCc2ccccc2)nc2c1c(=O)[nH]c(=O)n2C`, 8.5%; that for `CCN(CC)c1ncnc2c1ncn2[C@H]1CN(Cc2cccs2)C[C@@H](CO)O1`, 5.5%. The same measure for `Cc1cccc(CNC(=O)c2sc(=O)n(Cc3ccccc3C)c2C)c1`: -13.7%.

Regarding `CC(C)Cc1ccc(-c2cc3nc(NCc4cccc(Cl)c4)ccn3n2)cc1`, the inhibition is -8.06%. The result for `CCC(=O)N1CCC(C)(C(=O)Nc2cc(OC)c(OC)c(OC)c2)C1` (stereo not drawn) reads -1.21%; that for `CCCNC(=O)C1(C)CCCN(C(=O)c2oc3ccccc3c2C)C1` (stereo not drawn), 10.4%; that for `COc1ccc(C(=O)N2CCCCC2c2cc(C(=O)Nc3ccccc3)no2)cc1` (stereo not drawn), -4.91%. Consider `Cc1ccc(CC2(C)C(=O)Nc3ccc(OC(F)(F)F)cc32)cc1` (stereo not drawn), for which the inhibition is 5.49%. For `COCCNC(=O)C1(C)CCCN(Cc2cccc(F)c2)C1` (stereo not drawn), the inhibition is 1.38%. Consider `CCc1nc2ccc(C(=O)Nc3cc(-c4ccccc4)ccc3OC)cn2c1N(CC)CC(=O)N(C)C`, for which the inhibition was -5.43%. The result for `Cc1ccccc1-c1csc(C(O)c2cccc(Cl)c2)n1` (stereo not drawn) reads 4.37%; that for `CC(C)(C)CC(=O)Nc1nc(C(N)Cc2ccc(C(F)(F)F)cc2)cs1` (stereo not drawn), -12.3%. The same measure for `Cc1nc2c(OCc3ccc(Cl)cc3Cl)cccn2c1N(C)CC1CC1`: -3.07%; for `CC1(C(=O)NS(=O)(=O)c2cccc(F)c2)CCN1C(=O)c1cccc2ccccc12` (stereo not drawn): -12.2%; for `Cc1nc(C(F)(F)F)ccc1C(=O)N1CCC1(C)C(=O)NS(=O)(=O)c1ccc(F)cc1F` (stereo not drawn): -2.79%.

With `CCc1nc2c(OCCOc3ccccc3)cccn2c1N(C=O)Cc1ccc(OC)cc1`, the inhibition was 3.19%. The same measure for `COCOc1cccc(CN2CCC(C)(Oc3ccc(SC)cc3)C2)c1` (stereo not drawn): -14.7%; for `CC1(Cc2ccccc2C#N)C(=O)Nc2ccc(-c3ccc4[nH]ccc4c3)cc21` (stereo not drawn): 7.54%; for `CC(=O)c1cccc(-c2cnc3c(NC=O)cc(-c4ccccc4Oc4ccccc4)cn23)c1`: -15.6%. The same measure for `CCOC(=O)c1ccc(-c2ccc3ncnc(N(C)Cc4sccc4C)c3c2)o1`: -3.79%; for `NC(c1csc(NC(=O)Nc2cccc(C(F)(F)F)c2)n1)C1CCCCC1` (stereo not drawn): 0.691%. The same measure for `OC(c1ccc(F)cc1)c1ncc(-c2cccc(C(F)(F)F)c2)[nH]1` (stereo not drawn): -1.07%; for `COc1ccc(C2CC(c3cccc(OC)c3)=NN2c2ccc(S(N)(=O)=O)cc2)cc1` (stereo not drawn): -2.45%; for `OCCN1CCN(c2ncnc3c2ncn3[C@H]2CN(Cc3ccco3)C[C@@H](CO)O2)CC1`: -4.02%. As to `Cc1ccc(NS(=O)(=O)c2cc3c(cc2Br)NC(=O)CO3)cc1C`, the inhibition is -4.51%. For `O=C(CCc1n[nH]c(=O)[nH]c1=O)N/N=C/c1ccc(Br)o1`, the inhibition was 2.19%. The result for `CCCNC(=O)C1(C)CCN(C(=O)c2ccccc2OC(F)(F)F)C1` (stereo not drawn) reads 12.9%; that for `COc1cccc(CNc2nc(NCc3cccs3)nc3ccsc23)c1`, -1.8%; that for `COc1ccc(-c2ccc(C(=O)NC(C)C)c3occc23)c(C)c1`, -1.92%.

On to `O=C(NC(c1ccc(-c2ccccc2)cc1)c1cnccn1)C1CCN(CCOc2ccc(Cl)cc2Cl)CC1` (stereo not drawn), for which the inhibition was 4.84%. The result for `Cc1cc(C)n2nc(C(=O)NC(C)(C)C)nc2n1` reads 0.598%.

For the molecule `Oc1cccc2cc(-c3ccncc3)cnc12`, the inhibition was -15.1%.

For `CCc1ccc2c(c1)NC(=O)C2(C)Cc1ccc(OC(F)(F)F)cc1` (stereo not drawn), the inhibition is 8.05%. As to `CC(C)Cn1cc(-c2cncc3nccn23)cn1`, the inhibition is -0.067%.

As for `COCCNc1ncnc2c1ncn2[C@H]1CN(Cc2ccc(OC)cc2)C[C@@H](CO)O1`, the inhibition was -0.829%.
